Screens: PubChem, National Center for Advancing Translational Sciences (NCATS)
A selection: hits, their analogues and other compounds. The true share with any hit is near 12%.
Sfp PPTase inh – qHTS Assay for Inhibitors of Bacillus subtilis Sfp phosphopantetheinyl transferase (PPTase); Biochemical Sfp PPTase activity, qHTS; 4'-phosphopantetheinyl transferase ffp (Bacillus subtilis), Q9F4F7; AID 1490, 2009; Potency, µM, inactives show largest response in the series, negative = inhibition, most hits filed as inhibitors; hit rate 3.5% among 310,000;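 further: the enzyme is Sfp with the accession as filed and its product quenches rhodamine fluorescence; 0% = enzyme reaction without inhibitor and -100% = no enzyme wells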
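Reaction rates are the 30-min fluorescence difference (ex 525, em 598 nm) in wells containing 15 nM Sfp, 5 uM rhodamine-CoA and 12.5 uM BHQ-2-YbbR at pH 7.6 with 10 mM MgCl2.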
BAZ2B inh – qHTS Assay for Inhibitors of BAZ2B; AID 504333, 2011; Bromodomain adjacent to zinc finger domain protein 2B (Homo sapiens), Q9UIF8; Potency, µM (doses to about 114 µM), for the others: top-dose activity change, negative = inhibition, usual class: inhibitors; AlphaScreen BAZ2B-H3K14Ac peptide displacement; hit rate 4.4% among 360,000; further: on the % scale 0 is the no-effect control and ±100 the full control effect; nearly all actives have a fitted effect of over 60% in size
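In this displacement format the biotinylated H3(5-23) peptide acetylated at Lys14 serves as ligand at 50 nM, with BAZ2B at 50 nM in PBS pH 7.4 containing 0.01% Tween-20. Donor and acceptor beads are 10 ug/mL final.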
JMJD2A Tudor – qHTS Assay for Inhibitors of JMJD2A-Tudor Domain. Lysine-specific demethylase 4A (Homo sapiens), O75164. AlphaScreen JMJD2A-Tudor / H3K4me3 peptide binding. Potency, µM (top dose mostly 114 µM), for inactives: at the top dose activity change, negative = inhibition, most hits filed as inhibitors. hit rate 4.4% among 390,000. AID 504339, 2011; further: on the % scale 0 is the no-effect control and ±100 the full control effect; nearly all actives have a fitted effect of over 50% in size
HP1b chromo inh – HTS for Inhibitors of HP1-beta Chromodomain Interactions with Methylated Histone Tails | Chromobox protein homolog 1 (Homo sapiens), P83916 | AlphaScreen HP1-beta / biotin-H3K9me3 peptide binding | Potency, µM (series often up to 114 µM), for inactives: at the top dose activity change, negative = inhibition, hits mostly inhibitors | hit rate 0.56% among 390,000 | AID 540317, 2011; further: nearly all actives have a fitted effect of over 70% in size
Target sequence (P83916 whole entry, looked up): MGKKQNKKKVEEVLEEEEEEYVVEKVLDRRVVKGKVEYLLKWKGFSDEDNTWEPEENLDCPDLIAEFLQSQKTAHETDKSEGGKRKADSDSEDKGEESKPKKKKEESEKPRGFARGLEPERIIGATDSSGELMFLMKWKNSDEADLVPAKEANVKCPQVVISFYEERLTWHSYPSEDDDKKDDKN
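Compound inhibition of the preformed complex between 50 nM HP1-beta and 50 nM biotinylated H3K9me3 peptide was read by AlphaScreen. Buffer was PBS pH 7.4 with 0.01% Tween-20. Incubations ran 30 min at room temperature, with 10 ug/mL donor/acceptor beads.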
G9a block – qHTS Assay for Inhibitors of Histone Lysine Methyltransferase G9a; Potency, µM (titrated, usually from 102 µM), for inactives: at the top dose activity, negative = inhibition, hits mostly inhibitors; AID 504332, 2011; hit rate 8.8% among 350,000; Histone-lysine N-methyltransferase EHMT2 (Homo sapiens), Q96KQ7; G9a H3K9 monomethylation, AlphaScreen, 2 h; further: on the % scale 0 is the no-effect control and ±100 the full control effect; nearly all actives have a fitted effect of over 75% in size
Target sequence (Q96KQ7 913-1193 limits assumed): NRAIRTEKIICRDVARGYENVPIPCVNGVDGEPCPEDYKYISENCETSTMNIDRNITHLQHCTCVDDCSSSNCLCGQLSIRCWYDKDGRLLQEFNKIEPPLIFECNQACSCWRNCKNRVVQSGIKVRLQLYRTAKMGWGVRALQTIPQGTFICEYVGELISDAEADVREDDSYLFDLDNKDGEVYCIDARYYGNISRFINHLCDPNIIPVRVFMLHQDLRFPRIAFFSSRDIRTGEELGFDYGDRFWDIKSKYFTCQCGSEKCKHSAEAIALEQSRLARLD
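Compounds were preincubated with 20 nM G9a for 15 min, after which biotinylated H3K9 peptide (500 nM) and SAM (20 uM) started a 2 h room-temperature reaction. Monomethylated product was quantified by antibody-based AlphaScreen chemiluminescence.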
* hit, by the source's call; ? = inconclusive; · = no result given; [ ] = dose if it differs, or a comment. The call rests on the fitted dose curve; in most records, active means well fitted curve in the direction sought with a large enough effect; inconclusive means small, poorly fitted or top-dose-only effect, or another doubt; inactive means no such curve, though single readings can be large; an effect the other way counts as inactive or inconclusive. Potency means the concentration at half of the fitted maximal effect.

SMILES | Sfp PPTase inh | BAZ2B inh | JMJD2A Tudor | HP1b chromo inh | G9a block
CCOC(=O)c1cnc(-n2nc(C)cc2C)nc1Nc1ccc(O)cc1 | 0% | -16% | -10% | 31% | ?
Cc1nn(CCc2n[nH]c(=S)n2C)c(C)c1Br | 11% | -2% | 7.1µM* | 21% | ?
C[N+]1=C(/C=C/Nc2ccccc2Cl)C(C)(C)c2ccccc21 | -15% | -34% | ? | -21% | 7.9µM*
CCn1c2ccccc2c2cc(CNCCCN3CCOCC3)ccc21 | -2% | -26% | -9% | 36% | ?
C/C(=N\Nc1ccccc1)c1cc2ccccc2oc1=O | -8% | -24% | ? | 1% | 35µM*
O=C(NCCCN1CCN(c2ccccc2)CC1)c1ccc2nc(Cc3ccccc3)oc2c1 | · | ? | ? | -1%[57 µM] | -41%[59 µM]
CCN(CC)C(=O)CSc1nnc2cc(C)c3ccccc3n12 | 4% | -7% | 2% | 39% | ?
CN1CCc2nc3ccccc3c(C(=O)OCC(=O)N(CCC#N)c3ccccc3)c2C1 | -9% | ? | -13% | 29% | 22µM*
CC(CC(=O)Nc1ccncc1)c1ccccc1 (centres undefined) | 13% | -3% | 3% | 31% | -1%[59 µM]
Cc1ccc(C2/C(=C(/O)c3ccc4c(c3)CC(C)O4)C(=O)C(=O)N2CCCn2ccnc2)cc1 (centres undefined) | 20% | ? | 11% | 34% | 45µM*
Cc1nc2c3cnn(-c4ccc(C)c(C)c4)c3ncn2n1 | 11% | 2% | -11% | 22% | ·
Cc1ccccc1CS(=O)(=O)CCC(=O)NCCCN1CCN(c2ccccc2F)CC1 | 9% | -29% | -17% | 16% | 10%[0.501 µM]
CCN1CCN(c2cc(C)c3cc(NC(=S)N4CCCCC4)ccc3n2)CC1 | -10% | -32% | -35% | -13% | 45µM*
CSc1sc(-c2n[nH]c(=S)n2C)c2c1C=CCC2 | 50µM* | ? | ? | 12% | ·
CCCCOc1ccc(C(=O)N2CCCC2C(=O)O)cc1 (centres undefined) | 10% | -3% | 1% | 28% | 0%[59 µM]
COc1cc(N)c(C(=O)c2nccc3cc(OC)c(OC)cc23)cc1OC | 15% | -12% | -35% | 1% | ·
Cn1cc(/C=C2\SC(=O)NC2=S)c2ccccc21 | 32µM* | 32µM* | ? | ? | ·
CN(C)S(=O)(=O)N1CCN(C(=O)c2cccs2)CC1 | -3% | 9% | -8% | 35% | 3%[2.33 µM]
CCc1ccccc1S(=O)(=O)Cc1ccc(C(=O)N2CCN(c3ccccn3)CC2)o1 | ? | -3% | -7% | 66% | 79µM*
C/C=C/C(=O)N1CC2(CC(c3cccc(NC(=O)CCCCC)c3)=NO2)C[C@H]1C(N)=O (some centres undefined) | 14% | ? | · | · | 0%[12.7 µM]
O=C(O)c1cc(N2CCCCC2)ccn1 | · | · | 1.6µM* | 29% | ·
C[n+]1cnc(-c2ccccc2)cc1-c1ccccc1 | 11% | -3% | 22µM* | ? | ?
CCOC(=O)C1=NNC(C(=O)c2ccc(OC)cc2)C1c1ccccc1 (centres undefined) | 11% | -3% | -12% | 23% | 56µM*
COc1ccc(OCC(=O)NNC(=S)NC(=O)c2ccc(Br)o2)cc1 | 3% | -10% | -24% | -17% | 22µM*
COc1ccc(C2c3[nH]c4ccccc4c3CCN2Cc2cccn2-c2ncccn2)cc1C (centres undefined) | 56µM* | 35µM* | ? | ? | 18%[0.501 µM]
COc1ccc(C(=O)N2CCc3cc(OC)c(OC)cc3C2c2cccc([N+](=O)[O-])c2)cc1OC (centres undefined) | -5% | -33% | 23%[11.4 µM] | -33% | ?
O=C(Cn1c(=O)ccc2cc(S(=O)(=O)N3CCCC3)ccc21)Nc1ccccc1 | · | -2% | -15% | 12%[57 µM] | 4%[59 µM]
